FAS-TE inh: inhibitors of human fatty acid synthase thioesterase domain. P49327. recombinant FAS-TE, OMFH fluorogenic substrate, fluorescence endpoint. inhibition, % at 15 µM. hit rate 0.67% among 360,000;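 active means compounds whose normalised, plate-corrected inhibition of enzyme fluorescence in the single-dose primary screen is 50% or more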;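 further: 0% = DMSO with enzyme and 100% = substrate without enzyme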
ADAM10 inh: inhibitors of human ADAM10. inhibition, % at 7 µM. recombinant ADAM10, EDANS/DABCYL FRET peptide cleavage, 3 h. hit rate 0.62% among 370,000. O14672. AID 720582;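 active means inhibition above a per-campaign cutoff equal to the mean of compounds falling between control-based bounds plus 3 SD, cut at about 20% in these data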;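 further: 0% = DMSO wells while the 100% control is not disclosed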
ADAM17 inh: inhibitors of human ADAM17 | P78536 | recombinant ADAM17, EDANS/DABCYL FRET peptide cleavage | inhibition, % at 6.95 µM | hit rate 0.83% among 370,000 | AID 720648;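 active means inhibition above the mean of compounds lying between control limits plus 3 SD, set per campaign, cut at about 8.5% in these data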;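 further: 0% = DMSO-only wells as the low control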
proKLK7 act: proKLK7 (human) activation, primary screen | P49862 | hit rate 0.9% among 370,000 | AID 652039 | activation, % at 7 µM | purified proKLK7, EDANS-DABCYL substrate fluorescence; 100% is mature enzyme control, 0% vehicle;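 active means activation above the mean of all tested compounds plus 3 SD, computed per campaign excluding outliers beyond control limits, cut at about 13% in these data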
Target sequence (P49862 whole entry, looked up): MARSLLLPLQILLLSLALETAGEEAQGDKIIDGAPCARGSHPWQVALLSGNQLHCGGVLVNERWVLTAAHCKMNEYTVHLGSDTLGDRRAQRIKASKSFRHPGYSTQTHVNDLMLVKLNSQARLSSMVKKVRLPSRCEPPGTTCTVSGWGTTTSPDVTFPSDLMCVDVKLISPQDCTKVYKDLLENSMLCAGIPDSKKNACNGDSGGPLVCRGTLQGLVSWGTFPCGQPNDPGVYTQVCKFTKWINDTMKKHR
NR3A LBD binder: modulators (binders) of human NR3A ligand-binding domain; Tm shift relative to glycine control, % at 25 µM; hit rate 2.5% among 340,000; NR3A LBD differential scanning fluorimetry, Tm shift; 0% = protein alone, 100% = glycine-bound protein; AID 1259313;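 active means melting temperature shift of at least 10% of the positive control shift, at one fixed dose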
ADAM10 counter: ADAM10 inhibition, counter-screen for ADAM17 exosite hits. recombinant ADAM10, EDANS/DABCYL FRET peptide cleavage, 3 h. shares compounds with ADAM17 inh. inhibition, % at 6.95 µM. hit rate 47% among 2,900;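 active means mean inhibition over the triplicate runs exceeds the activity threshold set in the earlier primary screen, cut at about 20% in these data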;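 further: 0% = DMSO wells and 100% = marimastat wells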
ADAM17 confirm: confirmation of inhibitors of human ADAM17 | recombinant ADAM17, EDANS/DABCYL QFRET peptide cleavage | hit rate 65% among 2,900 | inhibition, % at 6.95 µM | shares compounds with ADAM17 inh;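 active means mean inhibition across replicates above the hit cutoff set in the primary screen, cut at about 8.5% in these data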;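 further: 0% = DMSO wells and 100% = marimastat wells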
An asterisk follows results filed as active; x = not tested or not shown. Shown are actives, neighbours in structure and some others; about 4.6% of the full set was active somewhere.

SMILES	FAS-TE inh	ADAM10 inh	ADAM17 inh	proKLK7 act	NR3A LBD binder	ADAM10 counter	ADAM17 confirm
CCOc1ccc(NC(=S)NNc2ccnc3cc(Cl)ccc23)cc1	7.9	-1.2	-2.3	0.5	4.3	x	x
C[C@H]1[C@@H](NC(=O)c2ccc(Cl)cc2)CC[C@@]23CCCN2C(=O)CCC[C@@H]13	x	-6.9	-4.1	x	x	x	x
COC(=O)[C@]12C[C@H](CC(=O)NCc3ccccc3)C(=O)N(Cc3ccco3)C1=C[C@H](COCc1ccccc1)O[C@@H]2C	x	6.5	10.2*	0.2	x	26.6*	11.7*
OC(c1ccccc1)(c1ccccc1)C1CCN(CCCOc2ccccn2)CC1	x	-8.6	-3.3	0.1	x	x	x
CC#CC(=O)N[C@H]1CC[C@@]23CCCN2C(=O)CCC[C@H]3[C@H]1C	x	5.2	2.1	x	x	x	x
O=C(c1ccc(COCC(F)(F)F)o1)N1CCCCCC1	-8.6	9.0	11.4*	0.8	0.6	-4.2	-2.4
O=C(O)c1ccc(N=NNc2cccc([N+](=O)[O-])c2)cc1	0.0	0.3	1.8	-0.4	-2.4	x	x
Cc1ccc(/C(CSc2nccn2-c2ncc(C(F)(F)F)cc2Cl)=N\O)cc1	-9.0	11.1	15.1*	0.5	0.6	5.1	9.1*
O=C1NC(=O)C(Cc2ccc(Cl)cc2)(c2ccccc2)N1 (stereo not given)	-3.5	7.1	40.2*	0.5	1.2	13.2	65.4*
Cc1ccc(OCCNC(=O)c2cccc(C)c2)cc1	0.8	6.7	1.6	-0.1	2.0	x	x
COc1cccc(C=NNC(=O)CSc2nc3ccccc3[nH]2)c1O	x	16.9	10.2*	-2.0	x	-7.0	-0.4
O=[N+]([O-])c1cccc(OC[C@@H](O)CN2CCC(C(O)(c3ccccc3)c3ccccc3)CC2)c1	x	3.6	2.8	0.2	x	x	x
C/C(CC(=O)Nc1ccc(Br)cc1)=N\NC(=O)c1cccc(O)c1	-1.6	5.4	10.0*	-0.1	-1.1	0.1	1.9
CCOC(=O)c1cc(OC(=O)c2ccccc2OC)n(-c2ccccc2)n1	-6.7	0.2	11.4*	-0.3	-0.2	10.7	11.8*
CCOC(=O)c1c(-c2ccccc2)csc1NC(=O)CSc1nncs1	14.8	14.3	9.0*	-0.1	-2.9	17.4	12.7*
Cc1cc(Oc2ccccc2)nc(SCC(=O)Nc2ccc(Cl)c(Cl)c2)n1	35.1	18.9	13.5*	-0.1	2.6	17.0	11.9*
C=C(C)CSc1nnc(-c2cc(-c3ccc(OC)cc3)n[nH]2)n1N	x	-4.5	0.3	0.0	x	x	x
COc1ccc(CCNc2oc(COc3ccc(Br)cc3)nc2C#N)cc1OC	18.7	18.5	10.4*	0.0	-2.2	33.6*	18.9*
CC(C)[C@H](NC(=O)CC1CCCC1)C(=O)N1CCC[C@H]1C(=O)NCCc1ccccc1Cl	x	-3.0	-1.3	0.8	x	x	x
O=C1Nc2ccccc2-n2nnnc2C1N1CCN(c2ccc(C(F)(F)F)cc2[N+](=O)[O-])CC1 (stereo not given)	x	19.1	8.6*	0.9	x	31.8*	17.9*
COc1ccccc1NC(=O)Cn1nc(-c2ccc(Cl)cc2)c2ccccc2c1=O	10.7	14.0	8.7*	0.0	-5.6	14.0	14.3*
O=C(OC12CCCN(C1)/C(=C/c1ccncc1)C2)c1ccc(F)cc1 (stereo not given)	x	1.5	1.4	-0.1	x	x	x
CN1C(C(=O)Nc2cccc(O)c2)=CC(c2cccs2)=NS1(=O)=O	3.5	13.1	9.7*	-0.9	-4.5	18.2	7.3
CC1CCCN(c2nc(NCc3ccco3)nc(N)c2[N+](=O)[O-])C1 (stereo not given)	10.3	18.0	9.7*	-0.2	1.3	0.7	5.2
Cc1ccc(C(=O)N2CCCCC2)cc1S(=O)(=O)N1CCCCCC1	-4.0	-1.0	-2.8	-0.2	-0.3	x	x
SMILES	FAS-TE inh	ADAM10 inh	ADAM17 inh	proKLK7 act	NR3A LBD binder	ADAM10 counter	ADAM17 confirm
OCCn1c(CSc2nnc(-c3ccco3)n2-c2ccccc2)nc2ccc(Cl)cc21	-0.6	-10.7	11.2*	0.3	-2.0	-16.4	-2.8
Cc1ccc(NC(=O)c2ccc(Nc3c([N+](=O)[O-])cc([N+](=O)[O-])cc3[N+](=O)[O-])cc2)cc1	17.6	16.6	10.2*	0.3	-2.9	23.3*	12.2*
CCC(C)(C)c1ccc(OCCCC[n+]2cccc(C)c2)c(C(C)(C)CC)c1	5.0	9.1	9.4*	-0.3	-7.1	10.9	5.7
CCOC(=O)C1=C(c2ccccc2)NC(=S)NC1c1cc([N+](=O)[O-])ccc1OC (stereo not given)	38.2	11.9	9.2*	-0.2	-5.1	10.1	6.0
Cc1ccc(C)c(NC(=O)CN(C)C(=O)c2ccc(COc3ccccc3)cc2)c1	5.5	6.7	11.2*	0.2	x	6.5	5.9
COc1ccccc1/C=C/CN1CCC(n2nccc2NC(=O)C2CC2)CC1	-5.4	-7.0	-0.3	-0.3	0.1	x	x
COc1ccc(C=O)cc1CSc1ccccn1	-5.4	3.1	-0.7	0.1	-0.5	x	x
Cc1ccc(-c2ccc(/C=N/NC(=S)Nc3ccccc3)o2)cc1[N+](=O)[O-]	14.6	13.6	14.2*	-0.8	27.0*	24.4*	16.9*
Cc1ccc(/C=N/NC(=O)CSc2nnc(-c3ccc(Cl)cc3)n2-c2ccc(Cl)cc2)o1	3.5	4.0	-0.4	0.1	1.7	x	x
CSc1nc2ccc(NC(=O)c3ccc(=O)[nH]c3)cc2s1	-2.4	-11.2	-2.1	-0.8	-4.7	x	x
COC(=O)c1cccc(Cn2c(Cl)c(/C=N/Nc3ccccc3C)sc2=O)c1	26.4	14.2	9.5*	-0.7	-9.5	19.6	12.0*
Cc1ccc(SCc2nc(N)nc(Nc3ccccc3C)n2)cc1C	10.1	17.1	9.2*	1.0	-4.6	0.7	2.1
CCOC(=O)C1=C(c2ccccc2)NC(=O)NC1c1cc(Br)c(O)c(OC)c1 (stereo not given)	-3.2	-0.7	10.3*	0.3	2.4	12.8	3.0
CCn1nc(C(=O)OCC(=O)c2ccc(F)cc2)c2ccccc2c1=O	-5.4	-3.6	-4.2	0.2	-0.9	x	x
Cc1ccc(C(C(=O)NC2CCCC2)N(Cc2cccs2)C(=O)CNC(=O)c2cccs2)o1 (stereo not given)	1.3	13.4	9.2*	0.1	-0.8	-5.1	2.5
O=C(NCc1ccc(Cl)cc1)O[C@H]1CC[C@@]23CCCN2C(=O)CCC[C@H]3C1	x	2.5	-1.1	x	x	x	x
O=C(Nc1ccc(Cl)c(Cl)c1)N1CCCCCC1	3.1	-14.4	-0.3	0.2	0.1	x	x
